From PubChem
SMARCA2 act = SMARCA2 function activation, primary screen | activation, % at 9.1 µM | MG213 cells, MMTV-luciferase reporter, dexamethasone, overnight | 370,000 tested, 1% active; in the data active = activation above about 7.8%;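 note: 0% = vehicle wells and 100% = reference activator wells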
DAX1 StAR inh = inhibitors of DAX1 repression of SF-1 activated StAR promoter; HEK293T StAR-luciferase reporter, SF-1/DAX-1 repression relief; inhibition, % at 6.8 µM; 370,000 tested, 1.1% active; AID 652010;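 active = inhibition above the mean over all tested compounds plus 3 SD, cut at about 3.6% in these data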;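 note: 0% = DAX-1 cells with DMSO and 100% = cells lacking DAX-1 with DMSO; higher inhibition means more luminescence from relief of DAX-1 repression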
hcDAF12 agonist = H. contortus DAF-12 activation, primary screen | AID 652067 | 370,000 tested, 1.4% active | activation, % at 6.8 µM | HEK293 hcDAF-12 lit1-tk-luc reporter, luminescence; 0% DMSO, 100% Δ7-dafachronic acid;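 active = activation above the mean of all tested compounds plus 3 SD, cut at about 5.5% in these data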;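 note: 100% = response to 3 µM Δ7-dafachronic acid high control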
hgDAF12 agonist = hgDAF-12 agonism, primary luciferase screen | HEK293 GAL4-hgDAF12 UAS-luciferase reporter, agonist luminescence; normalized to butyrate control | activation, % at 6.8 µM | 370,000 tested, 1.8% active | AID 687014;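 active = activation above a cutoff set at the mean of all screened compounds plus 3 SD, cut at about 10% in these data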;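 note: 0% = DMSO wells and 100% = sodium butyrate wells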
ssDAF-12 act = activates DAF-12 receptor from parasite S. stercoralis; activation, % at 6.8 µM; HEK293 ssDAF-12/GRIP1 lit1-tk-luc reporter, luminescence; % of 3 µM dafachronic acid response; 370,000 tested, 1% active;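 active = activation above the mean over all tested compounds plus 3 SD, cut at about 0.9% in these data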;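 note: 0% = DMSO-only wells and 100% = 3 µM delta7-dafachronic acid wells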
SMARCA2 act conf = SMARCA2 activation, confirmation screen. shares compounds with SMARCA2 act. MG213 cells, MMTV-luciferase with dexamethasone, luminescence, overnight; MG213 cells expressing E1A, Rb sequestered; DMSO wells 0%, reference activator 100%. activation, % at 9.1 µM. 3,500 tested, 30% active. AID 652260;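 active = activation above its plate's cutoff, the mean activation of tested wells plus 3 SD, cut at about 7.9% in these data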
VP16 Luc act = activates GAL4-VP16 luciferase, flagging SMARCA2 activator hits; shares compounds with SMARCA2 act; HEK293 GAL4-VP16 pG5luc reporter, luciferase luminescence; scaled: DMSO wells 0%, SAHA wells 100%; activation, % at 9.1 µM; 3,500 tested, 41% active; AID 686939;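 active = activation above the solvent-only control well mean plus 3 SD, averaged across control plates, cut at about 5.2% in these data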
Numbers without * were called inactive; . = no result shown. Rows were chosen to be rich in hits. Some 4.2% of all compounds tested hit in one or more screens of this group.

SMILES	SMARCA2 act	DAX1 StAR inh	hcDAF12 agonist	hgDAF12 agonist	ssDAF-12 act	SMARCA2 act conf	VP16 Luc act
CC(C)C[C@@H]1COc2cc(Br)ccc2S(=O)(=O)N1Cc1cn(Cc2ccc(C(F)(F)F)cc2)nn1	3.0	0.2	-1.5	1.0	-1.7	.	.
CC(=O)N(C)Cc1ccc(C(=O)CSc2nnc(C3CC3)n2C2CC2)cc1	-2.6	1.5	0.4	-1.1	-1.3	.	.
CCc1nnc2c3cnn(-c4ccccc4)c3ncn12	5.4	0.7	0.2	3.3	-0.9	.	.
O=C(CCNC(=O)c1ccccc1Cl)Nc1nc2ccccc2[nH]1	-1.7	0.2	1.6	1.5	-0.7	.	.
CCn1c(SCC(=O)c2ccc(F)cc2)nnc1-c1ccoc1C	9.6*	0.4	1.7	2.6	-0.5	4.3	2.2
Cc1cccc(N=NC(=S)NNc2cccc(C)c2)c1	8.7*	3.7*	6.1*	9.3	0.2	3.1	9.1*
COC1=C[C@H](C(=O)NC2CCN(Cc3ccccc3)CC2)[C@@]2(C)Cc3ccccc3[C@H]2CC1=O	-3.8	0.2	-0.5	-0.6	-1.5	.	.
O=C(CC(=O)c1ccccc1)Nc1ccccn1	13.0*	0.4	4.2	7.3	0.1	7.1	9.2*
COC(=O)[C@H](Cc1ccccc1)N[C@H](c1ccc(OC)cc1)[C@@H](O)Cc1ccccc1	1.5	-0.2	0.6	1.0	-1.0	.	.
CCOC(=O)[C@]12CCC=C1N(Cc1ccc(Cl)cc1Cl)C(=O)[C@H](CC(=O)NCC13CC4CC(CC(C4)C1)C3)C2	3.6	-0.6	-0.1	-0.1	-1.1	.	.
COC(=O)c1cc(C(=O)OC)cc(-n2c(C)cc(C(=O)COC(=O)CNS(=O)(=O)c3ccc(C)cc3)c2C)c1	8.0*	-0.4	1.5	5.9	-1.5	-0.6	-0.8
Cn1ccc2cc(S(=O)(=O)N3CCN(S(=O)(=O)c4c(F)cccc4F)CC3)ccc21	.	.	1.8	2.8	-1.4	.	.
CC(C)n1c(=N)c(C(=O)NCCc2ccccc2)cc2c(=O)n3ccccc3nc21	0.1	-0.4	1.8	5.9	-0.9	.	.
Cc1cc(C)c2c(N)c3ccccc3nc2n1	19.1*	1.9	18.3*	11.1*	4.0*	29.7*	-1.2
CCCCNS(=O)(=O)CC1NCc2ccccc21 (stereo unspecified)	-0.1	-0.8	0.3	2.6	-0.6	.	.
Cc1ccc2c(c1)N(CCCC(=O)N(C)Cc1ccccc1Cl)C(=O)CO2	-0.3	-0.9	-2.9	-2.0	-1.2	.	.
O=C(Nc1cccc(Cl)c1)Nc1cccc(C(=O)O)c1	13.8*	1.2	1.4	9.7	0.8	7.9*	4.5
Cc1cc(C)nc(NC(=O)c2ccc(C)c([N+](=O)[O-])c2)n1	-0.3	-0.4	-0.6	-0.3	-1.0	.	.
C#CCn1c2ccccc2c(=O)n1C(C)C	-3.1	0.5	1.3	1.7	-0.9	.	.
Cc1ccccc1N(C)C(=O)C1CCCN1S(=O)(=O)c1cccc2cccnc12 (stereo unspecified)	-3.3	1.3	-1.2	-0.6	-0.9	.	.
CC(=O)Nc1ccc(C(=O)OCCc2ccccc2)cc1	8.8*	0.2	-0.4	3.6	-0.2	5.8	1.4
O=C(Nc1ccccn1)c1ccc2c(c1)OCCO2	10.9*	4.2*	3.3	12.6*	-0.3	5.8	6.0*
C/C(=N\NC(=O)c1ccc(Cl)cc1)c1cccnc1	-1.5	0.0	2.0	1.5	-0.7	.	.
O=C(C=Cc1ccccc1)CC(c1ccccc1)N1CCOCC1 (stereo unspecified)	8.8*	-2.5	-0.2	-4.6	-1.8	7.2	2.8
CCOC(=O)C1(CCCc2ccccc2)CCN(C(=O)CN2CCOC2=O)CC1	0.1	0.0	-0.5	0.3	-1.4	.	.
SMILES	SMARCA2 act	DAX1 StAR inh	hcDAF12 agonist	hgDAF12 agonist	ssDAF-12 act	SMARCA2 act conf	VP16 Luc act
COC(=O)c1cccc2c([N+](=O)[O-])c(NC(C)=O)cc(C(=O)OC)c12	3.9	0.2	-0.4	3.9	-0.6	.	.
CCOc1ccc(NC(=O)Nc2cccc(C(=O)O)c2)cc1	10.5*	1.8	2.6	8.4	-0.1	7.2	9.3*
CN(C)c1ccc(N=Nc2ccccc2C(=O)OCC(=O)N2CCCC2)cc1	4.7	0.1	-1.1	3.7	-2.0	.	.
C/C(Cn1cnc([N+](=O)[O-])n1)=N\NC(=O)c1ccncc1	1.8	0.6	-1.0	0.2	-0.7	.	.
COc1ccc(C2C(C#N)=C(N)N(c3cccnc3)C3=C2C(=O)CC(C)(C)C3)cc1OC (stereo unspecified)	9.2*	-0.2	-2.5	-0.5	-1.7	1.3	1.9
O=C(Nc1c(-c2ccc(C(F)(F)F)cc2)nc2ncccn12)c1ccc(F)cc1	-3.3	-0.8	1.4	5.9	-1.2	.	.
Cc1ccnc(NC(=S)NC(=O)/C=C/c2ccco2)c1	8.0*	0.6	2.7	6.7	-0.3	11.3*	8.9*
CC1(C(=O)OCC(=O)NCc2ccc(Cl)cc2)CC1(Cl)Cl (stereo unspecified)	8.6*	-0.4	-0.8	2.6	-0.9	-1.9	-0.5
NC(=O)c1sc2nc3c(cc2c1N)CCCCCC3	11.1*	0.6	2.4	6.9	-1.1	0.3	2.5
Cc1ccc(/C=c2/sc3n(c2=O)CCCN=3)o1	8.7*	1.0	-0.4	6.5	-0.8	5.5	4.1
O=C(COC(=O)c1cccc(O)c1)c1ccccc1	8.5*	-0.5	2.7	5.5	0.1	13.2*	3.6
COC1=C[C@H](C(=O)NCc2ccccn2)[C@@]2(C)Cc3ccccc3[C@H]2CC1=O	-1.2	0.5	1.3	3.5	-1.2	.	.
CC(C)C(Cl)=NOC(=O)Nc1ccc(F)cc1	43.5*	-1.2	-0.7	1.7	-1.0	-15.0	1.7
COc1ccccc1NC(=O)CCN1C(=O)c2ccccc2C1=O	9.5*	-0.1	-1.2	-0.1	-1.1	-3.5	-1.1
O=C(NNC(=O)c1cc2ccccc2o1)c1ccc(F)cc1	2.8	2.6	1.8	0.3	-0.3	.	.
COC(=O)[C@]12CCCCC=C1N(Cc1ccc(OC)cc1)C(=O)[C@@H]2CC(=O)N1CCN(C(=O)C2CC2)CC1	-2.8	0.8	-0.9	-0.1	-0.8	.	.
CCCCS(=O)(=O)N1CCCc2nc(CC)c(CC)cc21	0.3	-1.4	-1.9	-0.9	-0.7	.	.
